The structures appear in SMILES notation. Unmarked numbers belong to inactive results. Results filed as inconclusive are left out. Calls of active or inactive are those of the source. Unless noted, the call rests on the fitted dose curve; in most records, active means well fitted curve in the direction sought with a large enough effect in the repeat runs; inconclusive means weak or mixed curves; inactive means no such curve, though single readings can be large; an effect the other way counts as inactive or inconclusive.

Consider 8 compounds from PubChem BioAssay (Tox21).

Assay [1] has as its target Luciferin 4-monooxygenase (Photinus pyralis) (UniProt P08659). Nature of the assay: qHTS assay to identify small molecule inhibitors of firefly luciferase (AID 1224835). Further: nearly all actives have a fitted effect of over 25% in size. In outline: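 Biochemical qHTS: compounds run as interplate titrations against purified firefly enzyme, with D-luciferin and ATP each at its KM concentration. Light output recorded by CCD imaging.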
Assay [2] in a line: qHTS assay to identify small molecule agonists of the constitutive androstane receptor (CAR) signaling pathway - cell viability counter screen (AID 1224836). Further: nearly all actives have a fitted effect of over 45% in size. In outline:
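23 h treatment, 37 C, 5% CO2. Cell line: HepG2 stably expressing hCAR with a CYP2B6-2.2kb construct. Co-treatment: PK11195, 0.75 uM final. Read-out: CellTiter-Fluor fluorescence intensity.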
A general note: qHTS replaces the single test concentration by a dilution series.

The nature of assay [3]: qHTS assay to identify small molecule antagonists of the constitutive androstane receptor (CAR) signaling pathway - cell viability counter screen (AID 1224837). Further: nearly all actives have a fitted effect of over 45% in size. In outline:
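Using CellTiter-Fluor, viability is scored in HepG2 cells stably carrying hCAR and a 2.2kb CYP2B6 reporter after 23 hr compound exposure across 15 concentrations, with CITCO present at 50 nM.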

The target of assay [4] is Nuclear receptor subfamily 1 group I member 3 (Homo sapiens) (UniProt Q14994). Nature of the assay: qHTS assay to identify small molecule antagonists of the constitutive androstane receptor (CAR) signaling pathway (AID 1224838).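 Further: HepG2 cells stably expressing hCAR with CYP2B6 luciferase reporter stimulated by CITCO; nearly all actives have a fitted effect of over 40% in size.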 Further: potency means the concentration at half of the fitted maximal effect. In outline: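 Reporter luminescence was quantified after 24 h exposure of hCAR/CYP2B6-2.2kb double-stable HepG2 cells to compounds at 15 concentrations in the presence of 50 nM CITCO final.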
Nuclear receptor subfamily 1 group I member 3 (Homo sapiens), sequence (Q14994 whole entry, looked up): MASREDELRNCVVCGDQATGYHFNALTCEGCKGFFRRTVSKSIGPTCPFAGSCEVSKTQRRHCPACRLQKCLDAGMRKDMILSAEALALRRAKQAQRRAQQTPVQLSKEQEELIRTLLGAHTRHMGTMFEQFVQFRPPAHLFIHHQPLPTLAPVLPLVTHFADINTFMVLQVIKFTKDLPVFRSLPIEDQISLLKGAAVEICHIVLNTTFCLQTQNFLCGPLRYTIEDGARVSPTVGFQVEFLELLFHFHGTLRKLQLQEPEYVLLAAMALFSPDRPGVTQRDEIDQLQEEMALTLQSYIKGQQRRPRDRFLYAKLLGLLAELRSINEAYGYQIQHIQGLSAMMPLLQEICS

The nature of assay [5]: qHTS assay to identify small molecule antagonists of the estrogen related receptor signaling pathway with the pleiotropic PPARgamma coactivator (PGC) from Tox21 10K library - cell viability counter screen (AID 1224840; active means well fitted cell-killing curve with a large enough effect in the repeat runs, not every such curve was filed as active; further: nearly all actives have a fitted effect of over 40% in size). The procedure, abridged:
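Here the PGC/ERR cells serve as a cytotoxicity control: they are exposed to compounds for 17.5 hours at 37 C, and live-cell signal is quantified using CellTiter-Fluor fluorescence.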

For assay [6], the target named is Thyrotropin receptor (Homo sapiens) (UniProt P16473). Nature of the assay: qHTS assay to identify small molecule agonists of the thyroid stimulating hormone receptor (TSHR) signaling pathway (AID 1224843; calls by dose curve; further: nearly all actives have a fitted effect of over 45% in size). In outline:
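TSHR-HEK293 cells in agonist mode, 30 min room-temperature step, then cAMP measured by competitive HTRF (cAMP-d2 with anti-cAMP cryptate) after 1 h at room temperature. Tested at 15 concentrations in triplicate.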

Assay [7] can be described thus: qHTS assay to identify small molecule agonists of H2AX (AID 1224845; active means well fitted activation curve with a large enough effect in the signal ratio in the repeat runs, not every such curve was filed as active; the % refers to the signal ratio). The procedure, abridged: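 Wild-type CHO-K1 cells, plated overnight, exposed 3hr at 37C to 15 concentrations (0.76% DMSO final). Lysed, then HTRF anti-pH2AX (S139) cryptate and anti-H2AX-d2 antibodies, 24 hr room temperature; 665/620 nm emission read.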
The nature of assay [8]: qHTS assay to identify small molecule agonists of the hypoxia (HIF-1) signaling pathway (AID 1224846; active means well fitted activation curve with a large enough effect in the signal ratio in the repeat runs, not every such curve was filed as active; the % refers to the signal ratio). In outline: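 Hypoxia-pathway activation was scored as increased beta-lactamase from an HRE-controlled reporter in ME-180 cells; plated at 2,000 cells per well with 0.5% dialyzed FBS, they were exposed 17 hrs to compounds and then given CCF4-AM.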
Assay [9] in a line: qHTS assay to identify small molecule agonists of H2AX - cell viability counter screen (AID 1224847; calls by dose curve; further: top concentration of the series differs between compounds; nearly all actives have a fitted effect of over 30% in size). The procedure, abridged: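 Compounds tested at 15 concentrations were incubated 3 hr at 37C with wild-type CHO-K1 cells; cellular ATP-based luminescence (CellTiter-Glo) indicated viability.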
Assay [10] in a line: qHTS RealTime-Glo MT Cell Viability Assay in HepG2 cells - 24 hour (AID 1224867). Further: nearly all actives have a fitted effect of over 50% in size. In outline: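 Cells + NanoLuc/prosubstrate dispensed (600 cells/well) → 5 h at 37 C/5% CO2 → compounds in DMSO transferred → 40 h incubation at 37 C, luminescence read at 0, 8, 16, 24, 32, 40 h.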
The nature of assay [11]: A CellTox Green Cytotoxicity Assay to monitor cytotoxicity in HEK293 cells - 0 hour (AID 1224869). Further: nearly all actives have a fitted effect of over 50% in size. In outline:
(§1)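 Seeding of HEK293 cells together with cytotoxicity dye preceded a 5 h incubation at 37 C/5% CO2. Test compounds in DMSO were then added and fluorescence monitored across 40 h.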

A short description of assay [12]: qHTS RealTime-Glo MT Cell Viability Assay in HepG2 cells - 40 hour (AID 1224870). Further: nearly all actives have a fitted effect of over 50% in size. The procedure, abridged: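 HepG2 cells (600/well) mixed with RealTime-Glo MT reagent, settled 5 h at 37 C/5% CO2 before compound addition. Nonlytic NanoLuc luminescence from viable-cell prosubstrate reduction read repeatedly during 40 h treatment at 37 C.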
Assay [13] is described as follows: A CellTox Green Cytotoxicity Assay to monitor cytotoxicity in HEK293 cells - 40 hour (AID 1224871). Further: nearly all actives have a fitted effect of over 45% in size. In outline:
as §1

Assay [14] can be described thus: qHTS assay to identify small molecule agonists of the estrogen related receptor signaling pathway with the pleiotropic PPARgamma coactivator (PGC) from Tox21 10K library (AID 1224842). Further: nearly all actives have a fitted effect of over 15% in size. In outline: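 PGC/ERR reporter cell line, 2,000 cells per well, incubated 6 h at 37 C before 23 nL compound in DMSO was added. After 18 h at 37 C, One-Glo luminescence read following 30 min at room temperature.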

A short description of assay [15]: qHTS assay to identify small molecule agonists of the hypoxia (HIF-1) signaling pathway - cell viability counter screen (AID 1224844; calls by dose curve; further: nearly all actives have a fitted effect of over 50% in size). In outline: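 Multiplexed with the HRE beta-lactamase assay, this viability read used CellTiter-Glo luminescence (30 min, RT) on HRE-bla ME-180 cells treated 17 hrs with compounds in 0.5% dialyzed FBS medium.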
The nature of assay [16]: qHTS assay to identify small molecule antagonists of the estrogen related receptor (ERR) signaling pathway from Tox21 library (AID 1224848). Further: nearly all actives have a fitted effect of over 50% in size. In outline: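 ERR reporter cell line (from NTP) seeded 2,000 cells/well, rested 6 h at 37 C/5% CO2, then pin-dosed with compounds in DMSO. After 18 h at 37 C, ONE-Glo added; luminescence read after 30 min at room temperature.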
The nature of assay [17]: qHTS assay to identify small molecule agonists of the estrogen related receptor (ERR) signaling pathway from Tox21 library (AID 1224849; calls by dose curve; further: nearly all actives have a fitted effect of over 15% in size). The following applies: ERR reporter cell line, ONE-Glo luciferase, 18 h; at 92.4 µM (top of the series) unless noted. The procedure, abridged:
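Six hours post-seeding at 37 C/5% CO2, ERR cells receive DMSO-solubilised compounds; after 18 h at 37 C, ONE-Glo reagent is applied and luminescence recorded.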

Assay [18] can be described thus: qHTS assay to identify small molecule antagonists of the estrogen related receptor signaling pathway with the pleiotropic PPARgamma coactivator (PGC) from Tox21 10K library (AID 1224841; call rule not given here; further: potency means the concentration at half of the fitted maximal effect). In outline: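 Each well held 2,000 PGC/ERR cells, pre-incubated six hours (37 C, 5% CO2). Test substances in DMSO were added by pin tool and left for 18 h at 37 C before luciferase detection by One-Glo.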

For assay [19], the target named is Nuclear receptor subfamily 1 group I member 3 (Homo sapiens) (UniProt Q14994). Nature of the assay: qHTS assay to identify small molecule agonists of the constitutive androstane receptor (CAR) signaling pathway (AID 1224839).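 Further: HepG2 cells stably carrying human CAR and a CYP2B6 luciferase reporter; nearly all actives have a fitted effect of over 15% in size.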 The procedure, abridged: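 Compounds tested at 15 concentrations on HepG2 cells stably harbouring hCAR and CYP2B6-2.2kb reporter constructs, co-treated with PK11195 (0.75 uM final), 24 h at 37 C; luminescent reporter signal quantified.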

The nature of assay [20]: qHTS RealTime-Glo MT Cell Viability Assay in HEK293 cells - 32 hour (AID 1224868). The procedure, abridged: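 Tox21 10K qHTS, HEK293, 600 cells/well, RealTime-Glo reagent co-dispensed with cells; 5 h preincubation, compound by pintool, 37 C, luminescence at 0–40 h.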
On the % scale 0 is the no-effect control and ±100 the full control effect.

Luciferin 4-monooxygenase (Photinus pyralis), sequence (P08659 whole entry, looked up): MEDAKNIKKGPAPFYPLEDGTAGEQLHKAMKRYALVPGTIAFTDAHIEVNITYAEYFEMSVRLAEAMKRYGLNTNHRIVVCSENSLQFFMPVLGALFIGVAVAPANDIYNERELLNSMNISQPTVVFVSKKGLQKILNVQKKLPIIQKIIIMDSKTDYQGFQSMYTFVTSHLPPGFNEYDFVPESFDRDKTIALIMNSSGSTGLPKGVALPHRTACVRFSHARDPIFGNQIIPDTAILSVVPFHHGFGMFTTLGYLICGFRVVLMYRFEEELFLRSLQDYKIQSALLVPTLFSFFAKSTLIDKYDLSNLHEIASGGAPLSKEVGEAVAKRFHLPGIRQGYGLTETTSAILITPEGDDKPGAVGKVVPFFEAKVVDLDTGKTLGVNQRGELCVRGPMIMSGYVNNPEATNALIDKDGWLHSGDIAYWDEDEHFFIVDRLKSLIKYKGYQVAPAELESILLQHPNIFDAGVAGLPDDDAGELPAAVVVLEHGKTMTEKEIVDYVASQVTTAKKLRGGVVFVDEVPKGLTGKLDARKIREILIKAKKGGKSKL
Thyrotropin receptor (Homo sapiens), sequence (P16473 whole entry, looked up): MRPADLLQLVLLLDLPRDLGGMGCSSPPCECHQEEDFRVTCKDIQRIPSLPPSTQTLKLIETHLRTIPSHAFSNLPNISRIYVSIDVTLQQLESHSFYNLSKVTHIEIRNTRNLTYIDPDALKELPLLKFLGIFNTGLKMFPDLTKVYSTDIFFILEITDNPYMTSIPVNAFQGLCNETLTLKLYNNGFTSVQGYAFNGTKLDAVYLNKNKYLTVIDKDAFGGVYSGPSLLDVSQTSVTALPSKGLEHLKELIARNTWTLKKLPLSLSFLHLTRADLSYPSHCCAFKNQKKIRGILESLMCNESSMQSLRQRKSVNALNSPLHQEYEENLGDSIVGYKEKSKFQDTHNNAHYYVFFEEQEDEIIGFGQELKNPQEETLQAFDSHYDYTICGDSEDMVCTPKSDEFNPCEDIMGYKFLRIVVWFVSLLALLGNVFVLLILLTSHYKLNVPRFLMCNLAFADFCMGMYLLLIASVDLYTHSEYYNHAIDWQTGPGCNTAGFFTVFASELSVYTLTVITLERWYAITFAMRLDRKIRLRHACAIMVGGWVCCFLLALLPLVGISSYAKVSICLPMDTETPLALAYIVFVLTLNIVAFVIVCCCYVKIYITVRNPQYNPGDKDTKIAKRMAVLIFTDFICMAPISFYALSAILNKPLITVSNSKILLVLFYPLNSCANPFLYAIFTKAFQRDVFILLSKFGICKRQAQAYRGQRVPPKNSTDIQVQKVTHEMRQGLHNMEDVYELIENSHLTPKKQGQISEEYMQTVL

Consider `Nc1cccc(S(=O)(=O)O)c1`, for which the Potency entry in assay [1], in assay [2], in assay [3], in assay [4], in assay [5] and in assay [6] was “inactive” throughout. In addition, the Potency result in assay [7], in assay [9], in [10], in [11], in assay [12] and in assay [13] was “inactive” throughout. The compound was classed as inactive in assay [8].
In the case of `CN(C)CCOc1ccccc1Cc1ccccc1`, the Potency entry in assay [1], in [2], in assay [3], in assay [4], in assay [5] and in assay [14] was “inactive” each time. In addition, the Potency entry in assay [15], in assay [7], in [9], in assay [16], in assay [10] and in [11] was “inactive” each time. For the same compound, the Potency result in assay [12] and in [13] was “inactive” throughout. For the same compound, the activity change, positive = activation in assay [17] was 6.12% [at 42.5 µM].
Regarding `FC(F)(F)C(F)(F)C(F)(F)C(F)(F)C(F)(F)C(F)(F)C(F)(F)C(F)(F)Br`, the Potency entry in [1], in assay [2], in assay [3], in [4], in [5] and in assay [18] was “inactive” each time. Besides, the Potency result in assay [14], in assay [6], in [15], in [9], in assay [16] and in [10] was “inactive” in each case. Besides, the Potency result in [13] was “inactive”. In addition, the compound was classed as inactive in [8]. For the same compound, in assay [17], the activity change, positive = activation is 6.1% [at 42.5 µM].
On to `CCN(CC)CCOc1ccc(Cc2ccccc2)cc1`, for which the Potency result in assay [1], in [2], in assay [3], in assay [4], in [5] and in [6] was “inactive” each time. Moreover, the Potency entry in [15], in assay [7], in assay [9], in [10], in [11] and in [12] was “inactive” in each case. Further, the Potency result in assay [13] was “inactive”. The outcome in assay [8] was inactive.
On to `CN1CCN(C2=Nc3cc(F)ccc3Cc3ccccc32)CC1`, for which the Potency result in assay [1], in [2], in [3], in [19], in assay [5] and in assay [18] was “inactive” throughout. Also, the Potency entry in assay [14], in [6], in assay [15], in assay [9], in assay [16] and in assay [10] was “inactive” in each case. The Potency entry in assay [11], in assay [12] and in assay [13] was “inactive” throughout. The result in [8] was inactive. In addition, the activity change, positive = activation in [17] is 0.425% [at 42.5 µM].
`CCOC(=O)CS`: the Potency result in [1], in [2], in assay [3], in assay [5], in [14] and in assay [6] was “inactive” throughout. For the same compound, the Potency entry in [7], in assay [9], in [10], in assay [12] and in assay [13] was “inactive” throughout. The Potency in [4] is 56 µM (active); in assay [18], 14.1 µM (active). Besides, in assay [8], the compound was called inactive. Moreover, the activity change, positive = activation in [17] was -14.3%.
For the compound `CCC/C=C/CO`, the Potency entry in assay [1], in assay [2], in [3], in assay [4], in [5] and in [6] was “inactive” each time. In addition, the Potency result in assay [15], in assay [9], in assay [10], in assay [20], in assay [11] and in [12] was “inactive” in each case. In addition, in assay [13], the Potency entry is “inactive”. The call in [8] was inactive.
On to `CCCOc1ccc2c(c1)CC[C@@H]1[C@@H]2CC[C@]2(C)C(OC)CC[C@@H]12` (stereo not given in full), for which the Potency entry in assay [1], in [2], in [3], in [4], in assay [5] and in [18] was “inactive” throughout. Moreover, the Potency entry in [14], in assay [6], in assay [15], in assay [7], in assay [16] and in assay [10] was “inactive” in each case. Moreover, the Potency result in [20], in assay [11], in assay [12] and in assay [13] was “inactive” throughout. In addition, in [17], the activity change, positive = activation was -2.22% [at 42.5 µM].
